High-throughput results (PubChem BioAssay)
HCV inh: HCV inhibition; Huh7.5.1 HCVcc-Cre infection, luciferase reporter, 44 h; Potency, µM (doses to about 41.8 µM), for the others: at the top dose activity change, negative = inhibition, actives largely listed as inhibitors; hit rate 3.4% among 340,000; active = well fitted inhibition curve with a large enough effect; inconclusive = small, poorly fitted or top-dose-only effect, or another doubt; inactive = no such curve, though single readings can be large or run the other way
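Antiviral activity was scored by luciferase reporter output from cells infected with HCVcc-Cre (~0.5 moi) in presence of compound, 44 h infection period, cells seeded 1,000/well 4 h prior.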
Vaccinia Venus: vaccinia inhibition (Venus reporter); Potency, µM (top dose mostly 36.5 µM), inactives show top-dose activity change, negative = inhibition, most hits filed as inhibitors; hit rate 0.46% among 330,000; Vaccinia virus Venus reporter expression, fluorescence; AID 720580; calls by dose curve; tested in A549 cells; note: nearly all actives have a fitted effect of over 30% in size
Vaccinia mCherry: vaccinia inhibition (mCherry reporter). hit rate 0.63% among 310,000. Vaccinia virus mCherry reporter infection, fluorescence. AID 720579. Potency, µM (titrated, usually from 36.5 µM), inactives show at the highest dose activity change, negative = inhibition, usual class: inhibitors; calls by dose curve; tested in A549 cells; note: nearly all actives have a fitted effect of over 35% in size
Numbers without * were called inactive. A selection: hits, their analogues and other compounds. The true share with any hit is near 3.3%. % is set by controls: 0 for no effect and ±100 for the full control effect; potency is the fitted concentration of half-maximal effect.

What do the screens show for `O=C(O)CSc1ncnc2sc3c(c12)CCC3`?
HCV inh: 25%; Vaccinia Venus: 2%; Vaccinia mCherry: -6%

Results for CCN(c1ccccc1)S(=O)(=O)c1cccc(C(=O)NCC(c2ccco2)N2CCCCC2)c1 (stereo not drawn) ?
HCV inh: 10µM*; Vaccinia Venus: -24%; Vaccinia mCherry: inconclusive

How did COc1ccc(NC(=O)Cc2ccc(-c3ccccc3)cc2)cn1 do in these assays?
HCV inh: -27%; Vaccinia Venus: -17%; Vaccinia mCherry: -1%

Results for N#Cc1nc(COc2ccc(-c3ccccc3)cc2)oc1NCCCN1CCOCC1 ?
HCV inh: inconclusive; Vaccinia Venus: inconclusive; Vaccinia mCherry: -11%

What do the screens show for `Cc1cc(C)c(C)c(OCCOCCN2CCOCC2)c1`?
HCV inh: -21%; Vaccinia Venus: -4%; Vaccinia mCherry: inactive

What do the screens show for `Cc1ccc(NC(=O)c2ccc3c(c2)CCN3S(C)(=O)=O)cc1C`?
HCV inh: 11µM*; Vaccinia Venus: -26%; Vaccinia mCherry: inactive

Results for COc1ccc(C(=O)N(Cc2cc(OC)c(OC)c(OC)c2)CC2CCCO2)cc1 (stereo not drawn) ?
Vaccinia Venus: -9%; Vaccinia mCherry: -4%

How did CCn1cc(C2=NCC(C)O2)c2ccccc21 (stereo not drawn) do in these assays?
HCV inh: 14µM*

Results for COc1ccc2cc(CNCCOCCOCCNCc3ccc4cc(OC)ccc4c3)ccc2c1 ?
HCV inh: 4µM*; Vaccinia Venus: inconclusive; Vaccinia mCherry: inconclusive

Results for NC(=S)N/N=C/c1cc([N+](=O)[O-])ccc1Cl ?
HCV inh: -8%; Vaccinia Venus: 2.2µM*; Vaccinia mCherry: inconclusive

What do the screens show for `S=C(Nc1cc(Cl)cc(Cl)c1)NC1CCN(Cc2ccccc2)CC1`?
HCV inh: 10µM*

How did Cc1ccc2onc(CC(=O)N(C)c3ccccc3)c2c1 do in these assays?
Vaccinia Venus: -3%; Vaccinia mCherry: 0%

How did CCOc1ccccc1NC(=O)CSc1nccn1Cc1ccc(F)cc1 do in these assays?
Vaccinia Venus: -10%; Vaccinia mCherry: inactive

Results for C#CCOCCOCCOCCNc1nc(N2CCN(C(=O)CCCCCCCCCCNC(=O)Cn3cc(C[C@@H](C)O)nn3)CC2)nc(N2CCN(C(=O)CCCCCCCCCCNC(=O)[C@H](CCCN=C(N)N)n3cc(C[C@@H](C)CC)nn3)CC2)n1 ?
HCV inh: 6%; Vaccinia Venus: 11µM*; Vaccinia mCherry: -21%

What do the screens show for `CC(=O)Nc1cccc(NC(=O)Cc2cccs2)c1`?
HCV inh: 3%

What do the screens show for `Nc1nc(Nc2ccccc2)nc(NCc2ccco2)c1[N+](=O)[O-]`?
HCV inh: inconclusive; Vaccinia Venus: inconclusive; Vaccinia mCherry: -26%

What do the screens show for `C[C@H]1CCCCO[C@H](CN(C)CC2CCCCC2)[C@@H](C)CN([C@@H](C)CO)C(=O)c2cc(NS(=O)(=O)c3ccccc3)ccc2O1`?
Vaccinia Venus: inconclusive; Vaccinia mCherry: -6%

Results for COc1ccc(C2=NS(=O)(=O)N(C)C(C(=O)N3CCCCC3C)=C2)cc1 (stereo not drawn) ?
HCV inh: -17%; Vaccinia Venus: -14%; Vaccinia mCherry: inactive

How did N#Cc1ccc(-c2ccc(OCC(O)CN3CCOCC3)cc2)cc1 (stereo not drawn) do in these assays?
HCV inh: -29%

Results for C=CCn1c(O)c(C(C)=NCc2cccnc2)c(=O)[nH]c1=O ?
HCV inh: 13%

What do the screens show for `Cc1nn(CC(=O)N2CCN(S(=O)(=O)c3ccccc3)CC2)c(C)c1[N+](=O)[O-]`?
HCV inh: -2%

How did CC(NC(=O)c1ccc(CS(C)(=O)=O)cc1)c1cccc2ccccc12 (stereo not drawn) do in these assays?
HCV inh: inconclusive; Vaccinia Venus: -6%; Vaccinia mCherry: -1%

What do the screens show for `COc1ccc(CC(=O)Nc2sc3c(c2C(N)=O)CCCC3)cc1`?
HCV inh: inconclusive; Vaccinia Venus: -19%; Vaccinia mCherry: inactive

Results for FC(F)(F)c1cc(-c2cccs2)nc(N2CCOCC2)n1 ?
HCV inh: inconclusive; Vaccinia Venus: -28%

What do the screens show for `COc1ccc(C(=O)N/N=C/c2ccccc2C(=O)O)cc1OC`?
HCV inh: 11%

How did CC1CN(C(=O)CCC(=O)NCc2ccccn2)c2ccccc2O1 (stereo not drawn) do in these assays?
HCV inh: 6%; Vaccinia Venus: -11%; Vaccinia mCherry: -6%

What do the screens show for `Brc1ccc(-c2nc3ccccn3c2Nc2ccc3c(c2)OCCO3)o1`?
Vaccinia Venus: -12%; Vaccinia mCherry: -23%

How did COc1ccc(-c2oc3c(OC)c(OC)c(OC)c(O)c3c(=O)c2OC)cc1OC do in these assays?
HCV inh: 10µM*; Vaccinia Venus: inconclusive; Vaccinia mCherry: inconclusive

What do the screens show for `CCc1ccc(N(CC)C(=O)Cn2nc(Cc3cccnc3)c3ccccc3c2=O)cc1`?
Vaccinia Venus: -11%; Vaccinia mCherry: -11%

What do the screens show for `C=CCOC(=O)C1=C(C)NC(SCC)=C(C#N)C1c1ccc(Cl)cc1` (stereo not drawn)?
HCV inh: 10µM*; Vaccinia Venus: -20%; Vaccinia mCherry: inactive

What do the screens show for `O=c1c2ccccc2nc2n1C(CSCc1ccc(Cl)cc1)CS2` (stereo not drawn)?
HCV inh: 10µM*; Vaccinia Venus: inconclusive

What do the screens show for `Cc1ccc(NC(=S)NC2CCN(Cc3ccccc3)CC2)cc1C`?
HCV inh: 11µM*; Vaccinia Venus: inconclusive; Vaccinia mCherry: -21%

How did Cc1cc(NCc2ccccn2)nc2ccccc12 do in these assays?
HCV inh: -10%; Vaccinia Venus: -10%; Vaccinia mCherry: -1%

How did COC(=O)CC1Oc2ccc(F)cc2-n2cc(-c3ccc(Cl)cc3)nc21 (stereo not drawn) do in these assays?
Vaccinia Venus: -13%; Vaccinia mCherry: inactive

What do the screens show for `CCCn1nc(NC(=O)c2cccs2)c2cc3ccc(C)cc3nc21`?
HCV inh: 14µM*

How did CCOc1ccc(CN(C)C(=O)c2ccc(S(=O)(=O)N(C)c3ccccc3OC)cc2)cc1 do in these assays?
HCV inh: 11µM*

How did CCc1cc(C(=O)NCC2Cc3cc(-c4ccccc4C(C)=O)ccc3O2)no1 (stereo not drawn) do in these assays?
Vaccinia Venus: -2%; Vaccinia mCherry: -13%

Results for O=C(c1ccco1)N1CCN(c2ncnc3c2nnn3Cc2ccccc2Cl)CC1 ?
HCV inh: inconclusive; Vaccinia Venus: -29%; Vaccinia mCherry: -11%

Results for Cc1cc(CNC(=O)c2cnn(-c3nccc(-c4ccc5c(c4)OCO5)n3)c2C2CC2)on1 ?
Vaccinia Venus: -23%; Vaccinia mCherry: -29%

How did CC1(C)N=C(N)N=C(N)N1c1cccc(C#N)c1 do in these assays?
HCV inh: inconclusive; Vaccinia Venus: 4.5µM*; Vaccinia mCherry: 2µM*

Results for C=CC[C@@H](CC(=O)N[C@H](CO)Cc1ccccc1)C(=O)N[C@H](COC(=O)[C@@H](CC=C)CC(=O)OC(C)(C)C)Cc1ccccc1 ?
HCV inh: inconclusive; Vaccinia Venus: inconclusive; Vaccinia mCherry: -19%

What do the screens show for `Cc1cc(C)nc(NS(=O)(=O)c2ccc(NC(=S)NC(=O)C3CCCC3)cc2)n1`?
HCV inh: -1%; Vaccinia Venus: 10µM*; Vaccinia mCherry: inconclusive

Results for CC(C)C(CCNCc1ccccn1)c1ccc(Cl)cc1 (stereo not drawn) ?
HCV inh: inconclusive; Vaccinia Venus: 3%; Vaccinia mCherry: 11%
